Measurements from PubChem BioAssay (NCATS).
Results filed as inconclusive are left out. Calls of active or inactive are those of the source. Calls come from the whole dose curve; as a rule, active = well fitted curve in the direction sought with a large enough effect; inconclusive = small, poorly fitted or top-dose-only effect, or another doubt; inactive = no such curve, though single readings can be large; an effect the other way counts as inactive or inconclusive.

Key:
[1] = Cell Viability - LYMP2-004 (AID 966); conditions: LYMP2-004 lymphoblastoid cell viability, qHTS; series mostly up to 92.2 µM; note: nearly all actives have a fitted effect of over 65% in size
In short: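 Viable-cell number estimated from ATP luminescence (CellTiter-Glo) in 2500 human lymphoblastoid cells/well after 24 hr at 37 C with compound. AC50 fitted to the standard Hill equation.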

[2] = Cell Viability - LYMP2-005 (AID 967); conditions: LYMP2-005 lymphoblastoid cell viability; series mostly up to 92.2 µM
In short: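 Steps: seed 2500 LYMP2-005 cells/well, incubate 5 h at 37 C, add compound, incubate 24 h at 37 C, add CellTiter-Glo, wait 30 min at RT, read luminescence. Concentration-response data fitted to Hill equation for AC50.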

[3] = Cell Viability - LYMP2-009 (AID 968); conditions: LYMP2-009 lymphoblastoid cell viability; series mostly up to 92.2 µM; note: nearly all actives have a fitted effect of over 55% in size
[4] = Cell Viability - LYMP2-011 (AID 969); conditions: LYMP2-011 lymphoblastoid cells viability; series mostly up to 92.2 µM;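 note: cells exposed to compound for 24 hours; nearly all actives have a fitted effect of over 60% in size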
In short: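 Cells seeded at 2500 per well rest 5 hr before compound addition, then incubate 24 hr at 37 C. CellTiter-Glo reagent is added for 30 min at room temperature before luminescence detection.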

[5] = Cell Viability - LYMP2-013 (AID 970); conditions: LYMP2-013 lymphoblastoid cells viability; series mostly up to 92.2 µM; note: nearly all actives have a fitted effect of over 55% in size
In short: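 In complete culture medium, human lymphoblastoid cells were dosed for 24 hr at 37 C, with tetraoctylammonium bromide (6.4pM to 92 uM) as positive control. Viability reflects luciferase-based ATP signal; AC50 derived from concentration-response curves.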

[6] = Cell Viability - LYMP2-015 (AID 971); conditions: LYMP2-015 lymphoblastoid cell viability; series mostly up to 92.2 µM; note: nearly all actives have a fitted effect of over 55% in size
In short: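 AC50 values reflect Hill-model fits of ATP-based luminescence (CellTiter-Glo) from a human lymphoblastoid line, 2500 cells/well, treated 24 hr at 37 C.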

[7] = Cell Viability - LYMP2-017 (AID 972); conditions: LYMP2-017 lymphoblastoid cell viability; series mostly up to 92.2 µM;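 note: cells exposed to compound for 24 hours at 37 °C; nearly all actives have a fitted effect of over 55% in size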
In short: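 In this qHTS format, lymphoblastoid cells in complete medium receive test compound for a day at 37 C before ATP content is quantified by luciferase luminescence. Reported AC50 figures come from standard Hill-equation curve fitting.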

[8] = Cell Viability - LYMP2-019 (AID 973); conditions: LYMP2-019 lymphoblastoid cell line viability; series mostly up to 92.2 µM; note: nearly all actives have a fitted effect of over 55% in size
In short: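 AC50 values come from Hill-equation modelling of qHTS concentration-response curves, where viability is measured as luciferase-based ATP luminescence in the lymphoblastoid line after 24 hr compound exposure in complete culture medium.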

[9] = Cell Viability - LYMP2-021 (AID 974); conditions: LYMP2-021 lymphoblastoid cells viability; series mostly up to 92.2 µM
In short: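 In qHTS format, compounds are tested against 2500 lymphoblastoid cells per well for 24 h; viable cell number is inferred from ATP-driven luciferase light, and Hill-equation fitting yields AC50 values.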

[10] = Cell Viability - LYMP2-023 (AID 975); conditions: LYMP2-023 lymphoblastoid cell viability; series mostly up to 92.2 µM
In short: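 In this qHTS, ATP-based luciferase luminescence (CellTiter-Glo) is quantified in human lymphoblastoid cells after 24 hr compound treatment at 37 C; tetraoctylammonium bromide serves as positive control. Concentration-response curves are Hill-fitted to give AC50.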

[11] = Cell Viability - LYMP2-025 (AID 976); conditions: LYMP2-025 lymphoblastoid cell viability; series mostly up to 92.2 µM
In short: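 Luminescent ATP readout after 24 hr treatment of a human lymphoblastoid line (LYMP2-025, 2500 cells/well, 37 C). Reagent developed 30 min at room temperature; AC50 fitted with the Hill equation.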

[12] = Cell Viability - LYMP2-002 (AID 977); conditions: LYMP2-002 lymphoblastoid cell viability, qHTS; series mostly up to 92.2 µM;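 note: compound exposure lasted 24 h at 37 °C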
In short: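 In this qHTS viability screen, 2500 human lymphoblastoid cells per well receive compound for 24 hr at 37 C, and luciferase-based ATP luminescence gives the viability signal. Tetraoctylammonium bromide serves as positive control.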

[13] = Cell Viability - LYMP2-007 (AID 979); conditions: LYMP2-007 lymphoblastoid cell viability; series mostly up to 92.2 µM;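 note: cells exposed to compound for 24 h before reading; nearly all actives have a fitted effect of over 60% in size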
In short: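 Measured via luciferase-based ATP quantitation: lymphoblastoid cells, 24 hr compound exposure at 37 C, AC50 from Hill fits.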

[14] = Cell Viability - LYMP2-008 (AID 980); conditions: LYMP2-008 lymphoblastoid cell viability, qHTS; series mostly up to 92.2 µM; note: nearly all actives have a fitted effect of over 60% in size
In short: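 Measured: ATP-dependent luminescence, proportional to viable cell number, in human lymphoblastoid cells treated 24 hr with compound in complete culture medium. Values are AC50s from Hill-equation modelling of qHTS titrations.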

[15] = Cell Viability - LYMP2-010 (AID 981); conditions: LYMP2-010 lymphoblastoid cell viability, qHTS; series mostly up to 92.2 µM
In short: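 This 24 hr viability screen uses LYMP2-010 lymphoblastoid cells, quantifies ATP via luciferase luminescence, and derives AC50 from Hill fits of qHTS concentration-response data.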

[16] = Cell Viability - LYMP2-012 (AID 982); conditions: LYMP2-012 lymphoblastoid cell viability qHTS; series mostly up to 92.2 µM
[17] = Cell Viability - LYMP2-014 (AID 983); conditions: LYMP2-014 lymphoblastoid cells, viability qHTS; series mostly up to 92.2 µM; note: nearly all actives have a fitted effect of over 50% in size
In short: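 Quantitative HTS in lymphoblastoid cells: 24 hr compound exposure, then CellTiter-Glo ATP luminescence. Positive control was tetraoctylammonium bromide, 6.4pM to 92 uM.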

[18] = Cell Viability - LYMP2-016 (AID 984); conditions: LYMP2-016 lymphoblastoid cell viability, qHTS; series mostly up to 92.2 µM
In short: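 qHTS, 1536-well: 2500 LYMP2-016 cells/well, 5 hr 37 C, compound added, 24 hr 37 C, CellTiter-Glo 30 min RT, luminescence. Tetraoctylammonium bromide positive control. AC50 via Hill fit.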

[19] = Cell Viability - LYMP2-020 (AID 986); conditions: series mostly up to 92.2 µM; note: nearly all actives have a fitted effect of over 55% in size
In short: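 Cells at 2500 per well receive a 24 hr compound exposure at 37 C. Viability is measured as ATP-dependent luciferase luminescence, with AC50 modeled from qHTS concentration-response curves.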

[20] = Cell Viability - LYMP2-022 (AID 987); conditions: LYMP2-022 lymphoblastoid cell viability; series mostly up to 92.2 µM; note: nearly all actives have a fitted effect of over 55% in size
In short: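 In this qHTS cytotoxicity screen, compound titrations were incubated 24 hr at 37 C with human lymphoblastoid cells in complete medium. Luciferase-based ATP luminescence provided the viability signal.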

Measured: Potency
Potency is the fitted concentration of half-maximal effect.

Nc1ccc(O)c(C(=O)O)c1
inactive: all assays above

O=c1cc(-c2ccccc2)oc2ccccc12
inactive: all assays above

COc1cc(CNC(=O)CCCC/C=C/C(C)C)ccc1O
inactive: all assays above

c1ccc2sc(SSc3nc4ccccc4s3)nc2c1
not listed: [13]
inactive: all other assays above

Nc1nc2ccc([N+](=O)[O-])cc2s1
not listed: [2] | [15]
inactive: all other assays above

CCCCCCCCCCCCCCCCCC(=O)O
inactive: all assays above

O=C1CN(/N=C/c2ccc([N+](=O)[O-])o2)C(=O)N1
inactive: [2] | [11] | [16] | [19]

Oc1ccccc1O
inactive: [7] | [8] | [10] | [11] | [13] | [14] | [18]

N=C1N=C(N)c2cc3ccccc3cc21
active: [1] 39.8 µM | [2] 39.8 µM | [3] 39.8 µM | [4] 39.8 µM | [5] 39.8 µM | [6] 50.1 µM | [7] 39.8 µM | [9] 39.8 µM | [10] 39.8 µM | [13] 39.8 µM | [14] 39.8 µM | [15] 39.8 µM | [16] 39.8 µM | [17] 39.8 µM | [18] 39.8 µM | [19] 39.8 µM | [20] 39.8 µM

S=c1[nH]c2ccccc2s1
inactive: all assays above

O=C(O)/C=C\C(=O)O
inactive: all assays above

COc1cc(/C=C/C(=O)CC(=O)/C=C/c2ccc(O)c(OC)c2)ccc1O
active: [1] 31.6 µM | [3] 25.1 µM | [4] 31.6 µM | [5] 50.1 µM | [6] 50.1 µM | [7] 39.8 µM | [8] 39.8 µM | [9] 50.1 µM | [10] 50.1 µM | [11] 50.1 µM | [12] 39.8 µM | [13] 25.1 µM | [14] 25.1 µM | [15] 25.1 µM | [16] 31.6 µM | [18] 39.8 µM | [19] 31.6 µM | [20] 25.1 µM

CN(C)c1ccc(C(=C2C=CC(=[N+](C)C)C=C2)c2ccccc2)cc1
active: [1] 0.316 µM | [2] 0.501 µM | [3] 0.398 µM | [4] 0.316 µM | [5] 0.501 µM | [6] 0.316 µM | [7] 0.501 µM | [8] 0.501 µM | [9] 0.398 µM | [10] 0.398 µM | [11] 0.501 µM | [12] 0.398 µM | [13] 0.251 µM | [14] 0.316 µM | [15] 0.251 µM | [16] 0.158 µM | [17] 0.251 µM | [18] 0.501 µM | [19] 0.316 µM | [20] 0.126 µM

CN(C)c1ccc(N=NS(=O)(=O)O)cc1
inactive: all assays above

CCCOC(=O)c1ccc(O)cc1
inactive: all assays above

Nc1ccc([N+](=O)[O-])cc1O
inactive: all assays above

NCCO
inactive: all assays above

CC(C)NCC(O)COc1cccc2ccccc12 (stereo not given)
not listed: [3]
inactive: all other assays above

CC1(C)S[C@@H]2[C@H](NC(=O)[C@H](N)c3ccccc3)C(=O)N2[C@H]1C(=O)O
inactive: all assays above

CN1CCC[C@H]1c1cccnc1
inactive: all assays above

c1cnc2c(c1)ccc1cccnc12
active: [20] 12.6 µM

O=C(O)c1cc(O)c(O)c(O)c1
not listed: [1] | [11]
inactive: all other assays above

Nc1ccc(O)c([N+](=O)[O-])c1
not listed: [6] | [8]
inactive: all other assays above

C#C[C@]1(O)CC[C@H]2[C@@H]3CCc4cc(O)ccc4[C@H]3CC[C@@]21C
not listed: [2]
inactive: all other assays above

CN(C)CCC(c1ccc(Cl)cc1)c1ccccn1 (stereo not given)
not listed: [6] | [15] | [16]
inactive: all other assays above
